Measured values from PubChem BioAssay (NCI).
The panel holds about 83,000 compounds, 20% with a hit somewhere; the sample as a whole holds those more often.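 Compound tested at a single concentration for 48 hours in 96-well plates; a percent growth value below 10 was scored as active.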 A number with no mark means an inactive call. Activity calls are given as the source filed them.

How the values were obtained:
Test in all cases: NCI-60 one-dose screen, 48 h (100 = growth as untreated, 0 = no growth, -100 = all killed)
NCI-H23 lung = details: 10 µM
NCI-H226 lung = details: 10 µM
K-562 leukemia = details: 10 µM
MDA-MB-231 breast = details: 10 µM
RXF 393 renal = details: 10 µM
U251 CNS = details: 10 µM
LOX IMVI melanoma = details: 10 µM
EKVX NSCLC = details: 10 µM
MOLT-4 leukemia = details: 10 µM
SR leukemia = details: 10 µM
OVCAR-5 ovarian = details: 10 µM
HS 578T breast = details: 10 µM
SW-620 colon = details: 10 µM
MDA-MB-468 breast = details: 10 µM unless noted
CAKI-1 renal = details: 10 µM
NCI-H460 lung = details: 10 µM
PC-3 prostate = details: 10 µM
NCI-H522 lung = details: 10 µM
OVCAR-3 ovarian = details: 10 µM
T-47D breast = details: 10 µM

Which results are given for `COC(=O)c1ccc(-n2cc(CCCN(CCNc3ccnc4cc(Cl)ccc34)C(=O)CCC(=O)O[C@@H]3O[C@@H]4OC5(C)CC[C@H]6[C@H](C)CC[C@@H]([C@H]3C)[C@@]46OO5)nn2)cc1`?
growth (NCI-H23 lung): 40.4%; growth (NCI-H226 lung): 48.4%; growth (K-562 leukemia): 5.64% (active); growth (MDA-MB-231 breast): 62.8%; growth (RXF 393 renal): 34.2%; growth (U251 CNS): 53.3%; growth (LOX IMVI melanoma): 8.12% (active); growth (EKVX NSCLC): 49.4%; growth (MOLT-4 leukemia): -13.5% (active); growth (SR leukemia): -10% (active); growth (OVCAR-5 ovarian): 49.2%; growth (HS 578T breast): 49.6%; growth (SW-620 colon): 31.6%; growth (MDA-MB-468 breast): 33.3%

How did the growth (NCI-H23 lung) turn out when `Cc1c2oc3c(C)ccc(C(=O)N[C@@H]4C(=O)N[C@H](C(C)C)C(=O)N5CCC[C@H]5C(=O)N(C)CC(=O)N(C)[C@@H](C(C)C)C(=O)OC4C)c3nc-2c(C(=O)N[C@@H]2C(=O)N[C@H](C(C)C)C(=O)N3CC(=O)C[C@H]3C(=O)N(C)CC(=O)N(C)[C@@H](C(C)C)C(=O)OC2C)c(N)c1=O` (some centres undefined) was run?
The growth was -38.9% (active).

And the growth (NCI-H226 lung)?
The growth was -4.29% (active).

And the growth (MDA-MB-231 breast)?
The growth was 1.92% (active).

What about the growth (RXF 393 renal) of the same compound?
The growth was -78.8% (active).

What about the growth (LOX IMVI melanoma) of the same compound?
Its growth is -0.489% (active).

And the growth (CAKI-1 renal)?
The growth was 8.23% (active).

And the growth (HS 578T breast)?
The growth was 5.64% (active).

And the growth (SW-620 colon)?
Its growth is 6.93% (active).

And the growth (MDA-MB-468 breast)?
Its growth is -37.7% (active).

`CCOC(=O)C1=C(Nc2ccccc2)C(=O)OC12C(=O)Nc1ccccc12` (centres undefined) was tested. Which growth (NCI-H23 lung) did it give?
Its growth is 97.3%.

And the growth (NCI-H226 lung)?
The growth was 115%.

What about the growth (NCI-H460 lung) of the same compound?
The growth was 108%.

What about the growth (K-562 leukemia) of the same compound?
The growth was 95.5%.

And the growth (MDA-MB-231 breast)?
Its growth is 104%.

And the growth (RXF 393 renal)?
The growth was 119%.

What about the growth (U251 CNS) of the same compound?
The growth was 109%.

And the growth (PC-3 prostate)?
Its growth is 91.3%.

What about the growth (LOX IMVI melanoma) of the same compound?
Its growth is 94.3%.

And the growth (MOLT-4 leukemia)?
The growth was 108%.

And the growth (SR leukemia)?
Its growth is 97.3%.

And the growth (HS 578T breast)?
Its growth is 106%.

And the growth (SW-620 colon)?
Its growth is 97.1%.

What about the growth (MDA-MB-468 breast) of the same compound?
Its growth is 129%.

For `O=C(/C=C/c1ccc(F)cc1)c1nc2ccccc2n1Cc1ccc(F)cc1`, which growth (NCI-H23 lung) is on record?
The growth was 14.6%.

What about the growth (NCI-H226 lung) of the same compound?
The growth was -35.7% (active).

What about the growth (NCI-H522 lung) of the same compound?
The growth was 44.1%.

What about the growth (K-562 leukemia) of the same compound?
The growth was 1.64% (active).

And the growth (RXF 393 renal)?
Its growth is -67.6% (active).

What about the growth (U251 CNS) of the same compound?
Its growth is -56.3% (active).

What about the growth (MOLT-4 leukemia) of the same compound?
Its growth is 1.05% (active).

And the growth (SR leukemia)?
Its growth is 1.79% (active).

And the growth (OVCAR-5 ovarian)?
Its growth is -7.92% (active).

What about the growth (OVCAR-3 ovarian) of the same compound?
Its growth is 22.9%.

And the growth (T-47D breast)?
The growth was 16.6%.

And the growth (MDA-MB-468 breast)?
The growth was -15.7% (active).

Which growth (NCI-H23 lung) does the source give for `O=C([Se]C1C=CCCC1)c1ccc(C(=O)[Se]C2C=CCCC2)s1` (centres undefined) here?
Its growth is -74% (active).

What about the growth (NCI-H226 lung) of the same compound?
The growth was -42.9% (active).

And the growth (NCI-H460 lung)?
Its growth is 4.46% (active).

What about the growth (K-562 leukemia) of the same compound?
The growth was 6.15% (active).

And the growth (RXF 393 renal)?
The growth was -92% (active).

What about the growth (U251 CNS) of the same compound?
Its growth is -88% (active).

And the growth (EKVX NSCLC)?
Its growth is -89.9% (active).

What about the growth (MOLT-4 leukemia) of the same compound?
Its growth is 0.117% (active).

And the growth (SR leukemia)?
Its growth is -33% (active).

What about the growth (T-47D breast) of the same compound?
The growth was -48.1% (active).

Which growth (NCI-H23 lung) does the source give for `COc1cc2cc(C(=O)N3C[C@@H](CCl)c4c3cc(OC(=O)N3CCN(C)[C@@H]5CSSC[C@H]53)c3ccccc43)[nH]c2c(OC)c1OC` here?
Its growth is -80.6% (active).

And the growth (NCI-H226 lung)?
Its growth is -42.7% (active).

And the growth (NCI-H522 lung)?
The growth was -68% (active).

What about the growth (K-562 leukemia) of the same compound?
Its growth is -6.55% (active).

And the growth (MDA-MB-231 breast)?
The growth was -51.3% (active).

What about the growth (RXF 393 renal) of the same compound?
The growth was -93.8% (active).

What about the growth (U251 CNS) of the same compound?
The growth was -14.6% (active).

And the growth (LOX IMVI melanoma)?
The growth was -90.2% (active).

And the growth (EKVX NSCLC)?
The growth was -86.3% (active).

What about the growth (MOLT-4 leukemia) of the same compound?
Its growth is -27.3% (active).

What about the growth (SR leukemia) of the same compound?
The growth was -13.9% (active).

And the growth (HS 578T breast)?
Its growth is -36% (active).

And the growth (SW-620 colon)?
Its growth is -9.04% (active).

What about the growth (MDA-MB-468 breast) of the same compound?
Its growth is -86.3% (active).

`COc1cc2cc(C(=O)N3C[C@@H](CCl)c4c3cc(OC(=O)N3CCN(C)[C@@H]5CSSC[C@@H]53)c3ccccc43)[nH]c2c(OC)c1OC` was tested. Which growth (NCI-H23 lung) did it give?
Its growth is -67.5% (active).

And the growth (NCI-H226 lung)?
The growth was -26.1% (active).

What about the growth (K-562 leukemia) of the same compound?
The growth was 10.1%.

What about the growth (MDA-MB-231 breast) of the same compound?
Its growth is -43.2% (active).

And the growth (RXF 393 renal)?
Its growth is -80.7% (active).

What about the growth (PC-3 prostate) of the same compound?
The growth was -1.7% (active).

And the growth (LOX IMVI melanoma)?
The growth was -32.7% (active).

What about the growth (CAKI-1 renal) of the same compound?
Its growth is -0.707% (active).

And the growth (MOLT-4 leukemia)?
Its growth is 3.8% (active).

What about the growth (SR leukemia) of the same compound?
The growth was 18.9%.

And the growth (OVCAR-5 ovarian)?
The growth was -6.69% (active).

What about the growth (OVCAR-3 ovarian) of the same compound?
Its growth is -15.8% (active).

And the growth (HS 578T breast)?
Its growth is -25.5% (active).

What about the growth (SW-620 colon) of the same compound?
Its growth is -6.71% (active).

And the growth (MDA-MB-468 breast)?
The growth was -80% (active).

`COP(=O)(CC(F)(F)C(F)(F)F)OC` was tested. Which growth (NCI-H23 lung) did it give?
Its growth is 41.8%.

What about the growth (NCI-H226 lung) of the same compound?
Its growth is -55.6% (active).

And the growth (K-562 leukemia)?
The growth was 10.9%.

And the growth (MDA-MB-231 breast)?
The growth was 65.1%.

And the growth (PC-3 prostate)?
The growth was 69.5%.

What about the growth (LOX IMVI melanoma) of the same compound?
The growth was -63.5% (active).

What about the growth (EKVX NSCLC) of the same compound?
Its growth is 81.1%.

What about the growth (CAKI-1 renal) of the same compound?
Its growth is 10.3%.

And the growth (MOLT-4 leukemia)?
Its growth is 5.72% (active).

And the growth (SR leukemia)?
Its growth is 5.42% (active).

And the growth (OVCAR-3 ovarian)?
The growth was -3.42% (active).

And the growth (HS 578T breast)?
The growth was 75.3%.

What about the growth (SW-620 colon) of the same compound?
The growth was -15.9% (active).

What about the growth (MDA-MB-468 breast) of the same compound?
Its growth is -53.6% (active).

With `CC12OOC(C)(OO1)C2CCC(=O)OCCNc1ccnc2cc(Cl)ccc12` (centres undefined) as the compound, how does the growth (NCI-H23 lung) read?
The growth was 4.36% (active).

What about the growth (NCI-H226 lung) of the same compound?
Its growth is 98%.

And the growth (NCI-H522 lung)?
Its growth is -79.2% (active).

And the growth (K-562 leukemia)?
Its growth is 3.42% (active).

And the growth (MDA-MB-231 breast)?
Its growth is 91.5%.

And the growth (RXF 393 renal)?
Its growth is -15.7% (active).

What about the growth (U251 CNS) of the same compound?
Its growth is 105%.

And the growth (LOX IMVI melanoma)?
Its growth is -92.1% (active).

And the growth (EKVX NSCLC)?
The growth was -60.6% (active).

What about the growth (MOLT-4 leukemia) of the same compound?
The growth was 26.1%.

What about the growth (SR leukemia) of the same compound?
Its growth is -27% (active).

And the growth (OVCAR-5 ovarian)?
Its growth is 94.7%.

What about the growth (OVCAR-3 ovarian) of the same compound?
The growth was -65.9% (active).

What about the growth (HS 578T breast) of the same compound?
Its growth is 95.2%.

What about the growth (T-47D breast) of the same compound?
Its growth is 16.5%.

And the growth (SW-620 colon)?
Its growth is 7.3% (active).

What about the growth (MDA-MB-468 breast) of the same compound?
The growth was -51.6% (active).
